NCOA2 inhibitor = inhibition of GAL4-SRC2 driven luciferase reporter, primary screen, SRC2 inhibitor project, cell-based, luminescence | HEK293 GAL4-SRC2 luciferase reporter | AID 651957, 2012 | inhibition, % at 9 µM | 0.17% of 370,000 active;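 active means inhibition above the mean inhibition of all tested compounds plus 3 SD, set per campaign, cut at about 52% in these data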;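 further: 0% = DMSO treated cells and 100% = cells given Gossypol at 36 µM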
GalR3 antag = GalR3 antagonists in HEK293 cells, primary screen, cell-based, fluorescence readout; HEK293 GalR3-CNG cAMP membrane potential fluorescence; galR3 body fused to GalR1 C-terminus; inhibition, % at 3 µM; 0.44% of 360,000 active; AID 651719, 2012;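 active means inhibition above the screen-wide average plus 3 SD, cut at about 13% in these data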;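 further: forskolin and galanin both at EC90 stimulate the cells; cAMP rise reported by CNG channel membrane potential dye signal; 0% = forskolin plus galanin with DMSO and 100% = forskolin alone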
NCOA1 inh = SRC1 coactivator transcriptional activity inhibitors, primary screen, cell-based, luminescence | Nuclear receptor coactivator 1 (Homo sapiens), Q15788 | 0.12% of 360,000 active | HEK293 GAL4-SRC1 luciferase reporter | inhibition, % at 3.6 µM | AID 588354, 2011;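 active means inhibition above the campaign mean plus 3 SD, with each screening campaign given its own cutoff, cut at about 60% in these data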;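 further: 0% = DMSO treated cells and 100% = gossypol at 36 µM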
Target sequence (Q15788 whole entry, looked up, the tested form may be a part): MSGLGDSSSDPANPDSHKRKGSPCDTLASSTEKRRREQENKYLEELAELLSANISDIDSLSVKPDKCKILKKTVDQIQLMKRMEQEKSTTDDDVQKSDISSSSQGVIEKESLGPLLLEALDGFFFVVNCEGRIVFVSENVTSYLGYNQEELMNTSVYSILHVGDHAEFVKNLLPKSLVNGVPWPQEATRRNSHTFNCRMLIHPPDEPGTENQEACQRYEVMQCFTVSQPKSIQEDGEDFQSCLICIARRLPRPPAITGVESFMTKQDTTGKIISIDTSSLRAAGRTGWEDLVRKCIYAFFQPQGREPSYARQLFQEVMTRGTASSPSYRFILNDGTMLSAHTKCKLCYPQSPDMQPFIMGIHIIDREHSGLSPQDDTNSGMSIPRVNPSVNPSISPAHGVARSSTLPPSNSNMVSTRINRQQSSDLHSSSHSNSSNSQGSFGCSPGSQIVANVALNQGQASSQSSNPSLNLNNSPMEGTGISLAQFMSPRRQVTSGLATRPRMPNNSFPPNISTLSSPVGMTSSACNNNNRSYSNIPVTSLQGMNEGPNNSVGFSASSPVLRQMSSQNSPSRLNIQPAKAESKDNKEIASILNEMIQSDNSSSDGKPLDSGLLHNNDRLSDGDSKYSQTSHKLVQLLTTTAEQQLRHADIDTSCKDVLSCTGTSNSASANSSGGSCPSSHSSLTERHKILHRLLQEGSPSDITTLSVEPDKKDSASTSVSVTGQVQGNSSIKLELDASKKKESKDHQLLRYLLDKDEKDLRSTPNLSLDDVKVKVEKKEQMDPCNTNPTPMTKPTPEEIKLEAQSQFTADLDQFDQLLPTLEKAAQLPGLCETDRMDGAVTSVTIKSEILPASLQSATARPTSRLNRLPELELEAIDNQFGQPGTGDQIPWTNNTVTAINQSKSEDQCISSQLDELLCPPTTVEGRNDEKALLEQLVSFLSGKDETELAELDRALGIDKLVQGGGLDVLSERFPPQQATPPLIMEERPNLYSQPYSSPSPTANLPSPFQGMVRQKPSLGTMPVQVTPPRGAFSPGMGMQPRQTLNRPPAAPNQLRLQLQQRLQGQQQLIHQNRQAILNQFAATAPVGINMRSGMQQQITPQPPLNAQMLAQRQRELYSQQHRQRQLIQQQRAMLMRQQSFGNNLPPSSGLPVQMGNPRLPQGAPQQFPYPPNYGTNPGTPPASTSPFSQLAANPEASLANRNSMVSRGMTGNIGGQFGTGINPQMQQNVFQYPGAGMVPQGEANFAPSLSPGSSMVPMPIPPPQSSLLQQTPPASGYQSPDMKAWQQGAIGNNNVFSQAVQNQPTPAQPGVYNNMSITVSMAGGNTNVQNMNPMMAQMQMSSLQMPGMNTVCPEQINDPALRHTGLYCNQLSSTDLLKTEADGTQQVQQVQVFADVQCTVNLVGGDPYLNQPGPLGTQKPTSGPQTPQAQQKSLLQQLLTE
NR2F2 inh = NR2F2 transcriptional activity inhibitors, primary screen, cell-based, luciferase reporter, HEK293T, luminescence | COUP transcription factor 2 (Homo sapiens), P24468 | HEK293T NGFI-A luciferase reporter | inhibition, % at 8.6 µM | 0.7% of 370,000 active;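 active means inhibition above a per-plate cutoff, mean inhibition of test wells between control levels plus 3 SD, cut at about 38% in these data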;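 further: cells cotransfected with COUP-TFII expression vector driving the NGFI-A reporter; 0% = median of COUP-TF2 test wells and 100% = reporter-only cells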
NCOA3 inh = SRC3 coactivator transcriptional activity inhibitors, primary screen, cell-based, luminescence | inhibition, % at 3.6 µM | HEK293 GAL4-SRC3 luciferase reporter | 0.17% of 360,000 active;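 active means inhibition above a per-campaign cutoff, the mean of all compounds plus 3 SD, cut at about 60% in these data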;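 further: 0% = DMSO-treated cells and 100% = gossypol-treated cells at 36 µM; higher means less SRC3-driven luciferase light from the GAL4 reporter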
NR5A2 inv ag = LRH-1 (NR5A2) inverse agonists, primary screen, cell-based, luminescence, HEK293T, StAR-luciferase reporter; Nuclear receptor subfamily 5 group A member 2 (Homo sapiens), O00482; LRH-1 transfected, 24 h; inhibition, % at 3.6 µM; 0.13% of 360,000 active;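 active means inhibition above the mean inhibition of all tested compounds plus 3 SD, cut at about 73% in these data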;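 further: 0% = DMSO wells and 100% = reporter-only cells lacking LRH-1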
Gal4-VP16 ctr = Gal4-VP16 luciferase reporter inhibitors, counter-screen for COUP-TFII antagonist project, cell-based, luminescence, HEK293. 25% of 2,500 active. inhibition, % at 8.5 µM. shares compounds with NR2F2 inh. AID 687007, 2013; in the data active means inhibition above about 13%
COUP-TFII conf = NR2F2 transcriptional activity inhibitors, confirmation, cell-based, luciferase reporter, HEK293, triplicate; shares compounds with NR2F2 inh; HEK293 NGFI-A luciferase reporter, luminescence; inhibition, % at 8.5 µM; 45% of 2,500 active;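 active means mean inhibition over three repeats above a set limit taken from the earlier primary screen, cut at about 38% in these data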;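 further: 100% = cells given the luciferase reporter alone without the COUP-TF2 vector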
Starred values were filed as active, the others as inactive; . = not tested or not shown. The list is not random: actives were taken first. Their share in the collection is about 1.1%.

SMILES	NCOA2 inhibitor	GalR3 antag	NCOA1 inh	NR2F2 inh	NCOA3 inh	NR5A2 inv ag	Gal4-VP16 ctr	COUP-TFII conf
CN1[C@@H](Cc2ccccc2)COc2cc(N3CCCC3)ccc2S1(=O)=O	14	.	.	27	.	.	.	.
Nc1c(Cl)ncnc1NCCc1ccc(O)cc1	22	-6	27	47*	14	21	6	32
O=C(CCCc1ccccc1)c1ccc2c(c1)OCCO2	75*	-10	71*	85*	70*	67	49*	90*
CC1CC(C)(C)Nc2ccc(OC(=O)c3ccco3)cc21 (configuration not stated)	58*	-4	-5	45*	20	6	18*	36
Cc1cc(C)nc(SCC(=O)Nc2ccc(N3CCOCC3)c(Cl)c2)n1	8	-1	8	42*	8	59	18*	40*
Cc1nn(C)c(C)c1NC(=O)COc1ccc(Cl)cc1Br	13	53*	4	51*	23	25	4	50*
O=C(Nc1ccncc1)Nc1ccc(Cl)cc1	-5	-4	-16	-13	10	-7	.	.
CC(=O)Nc1ccc(C(=O)N/N=C/c2ccccc2OCc2ccccc2)cc1	-44	-8	-11	-25	-1	-12	.	.
NC1=C(Cl)C(=O)c2ccc(S(N)(=O)=O)cc2C1=O	80*	-5	90*	85*	90*	95*	92*	97*
CCOC(=O)C1CCN(C(c2cccnc2)c2c(NC(=O)c3ccco3)sc(C)c2C)CC1 (configuration not stated)	14	-7	8	70*	6	41	-14	39*
Cc1nnc(C)n1N=Cc1ccc(O)cc1O	-2	.	.	-5	.	.	.	.
CCCC1CCC2(CCCN2CCOC(=S)NCc2cccc(C)c2)CC1 (configuration not stated)	.	.	.	15	.	.	.	.
COc1ccc(C(=O)Oc2cc3c4c(c2)C(C)=CC(C)(C)N4C(=O)C3=O)cc1OC	30	2	-3	16	20	2	.	.
Cc1ccc(-c2cc(C(=O)NN=Cc3ccc(-c4ccccc4)cc3)[nH]n2)cc1	-46	.	.	7	.	.	.	.
OC(c1ccccc1)(c1ccccc1)C1CCN(CCCNc2ccc(Cl)cc2Cl)CC1	-25	.	.	7	.	.	.	.
CCCC[C@@H]1C(=O)N2N=Cc3cscc3[C@H]2N2N=Cc3cscc3[C@@H]12	14	.	.	11	.	.	.	.
COc1ccc(CN(C)C(=O)/C=C/c2ccc(S(=O)(=O)N3CCCCCC3)cc2)cc1	13	-9	-9	38*	18	10	10	27
COC(=O)[C@]12C[C@H](CC(=O)N3CCN(C(=O)C4CC4)CC3)C(=O)N(CCc3ccc(OC)c(OC)c3)C1=C[C@H](C(C)(C)C)O[C@@H]2C	7	.	.	6	.	.	.	.
O=C(Nc1ccccc1F)c1ccncc1	-6	-3	-11	-2	1	-2	.	.
CC(=O)N1CCc2cc(S(=O)(=O)NC3CCN(C(=O)OCc4ccccc4)CC3)ccc21	18	.	.	61*	.	.	-11	20
COc1cccc(OCc2cc(C(=O)N3CCC(c4ccncc4)CC3)no2)c1	18	-2	3	49*	18	6	-2	31
C=CCC1(CC=C)CCCN1C(=O)c1cc(COc2cccc(OC)c2)on1	20	-10	20	-3	4	-2	.	.
COC(=O)C1CN(Cc2ccc(F)cc2)CCS(=O)(=O)N1Cc1cn(Cc2ccc(Cl)cc2)nn1 (configuration not stated)	5	.	.	13	.	.	.	.
N#Cc1c(N)nc(SCC(=O)NC2CCCCC2)c(C#N)c1-c1ccc(Cl)cc1	4	0	-4	31	-13	0	.	.
CC1CC(C)C(=O)C(C(CC2CC(=O)NC(=O)C2)OC(=O)CC(=O)c2ccccc2)C1 (configuration not stated)	54*	-1	80*	71*	85*	98*	-19	50*
SMILES	NCOA2 inhibitor	GalR3 antag	NCOA1 inh	NR2F2 inh	NCOA3 inh	NR5A2 inv ag	Gal4-VP16 ctr	COUP-TFII conf
CC(=O)c1ccc(N2CCN(C(=O)/C=C/c3ccc(S(=O)(=O)NCc4ccco4)cc3)CC2)cc1	15	-2	12	54*	26	25	-1	28
CCCc1ccc(C(=O)O/N=C(\N)c2ccccn2)cc1	59*	-11	55	68*	47	45	-31	53*
c1ccc(CCc2nn3c(-c4ccncc4)nnc3s2)cc1	45	-1	68*	51*	61	7	1	19
Cc1cccc(OCC(C)CN2CCC(C(O)(c3ccccc3)c3ccccc3)CC2)c1 (configuration not stated)	2	.	.	-12	.	.	.	.
O=C(CCN1CCOCC1)c1ccc(N2CCCCC2)cc1	63*	-7	11	60*	24	32	39*	40*
Cc1cccc(-c2noc(CCCC(=O)Nc3cccnc3)n2)c1	-3	-7	-1	4	6	-12	.	.
NC1=[N+](Cc2ccccc2)C[C@H]2C(=C3CCCC[C@H]3n3c(=O)n(-c4ccccc4)c(=O)n32)N1	1	.	.	-4	.	.	.	.
CSc1nc2nc3c(cc2c(=O)n1-c1ccccc1C)CCCC3	23	-9	13	42*	26	35	4	29
Clc1ccc(/C=N/N2CCN(Cc3ccccc3)CC2)cc1	17	3	-26	-4	-8	-8	.	.
COc1ccc(-c2nc(C#N)c(NCCc3ccccc3)o2)cc1OC	-31	4	-44	-18	-46	-67	.	.
CC(=O)N1CCOc2ccc(S(=O)(=O)NCC3CCC(C(=O)Nc4ccc(C)cn4)CC3)cc21 (configuration not stated)	37	-10	8	39*	25	37	9	24
COc1cc(CC(=O)OCC(=O)Nc2sccc2C(N)=O)cc(OC)c1OC	22	-9	5	43*	8	9	-14	3
COc1ccc(CN[C@@H]2CC[C@@]34CCCN3C(=O)CCC[C@H]4C2)cc1	.	.	.	-3	.	.	.	.

Screening data deposited in PubChem BioAssay by The Scripps Research Institute Molecular Screening Center.
